Data on 40 compounds can be found in ChEMBL document CHEMBL3988442, “University of Dundee, Small-Polar-MMV Screening Library” (2021).

The target of the experiment is T1, Aspartate--tRNA(Asp/Asn) ligase (Mycobacterium tuberculosis (strain ATCC 25618 / H37Rv)) (UniProt P9WFW3).
T1 sequence (whole entry): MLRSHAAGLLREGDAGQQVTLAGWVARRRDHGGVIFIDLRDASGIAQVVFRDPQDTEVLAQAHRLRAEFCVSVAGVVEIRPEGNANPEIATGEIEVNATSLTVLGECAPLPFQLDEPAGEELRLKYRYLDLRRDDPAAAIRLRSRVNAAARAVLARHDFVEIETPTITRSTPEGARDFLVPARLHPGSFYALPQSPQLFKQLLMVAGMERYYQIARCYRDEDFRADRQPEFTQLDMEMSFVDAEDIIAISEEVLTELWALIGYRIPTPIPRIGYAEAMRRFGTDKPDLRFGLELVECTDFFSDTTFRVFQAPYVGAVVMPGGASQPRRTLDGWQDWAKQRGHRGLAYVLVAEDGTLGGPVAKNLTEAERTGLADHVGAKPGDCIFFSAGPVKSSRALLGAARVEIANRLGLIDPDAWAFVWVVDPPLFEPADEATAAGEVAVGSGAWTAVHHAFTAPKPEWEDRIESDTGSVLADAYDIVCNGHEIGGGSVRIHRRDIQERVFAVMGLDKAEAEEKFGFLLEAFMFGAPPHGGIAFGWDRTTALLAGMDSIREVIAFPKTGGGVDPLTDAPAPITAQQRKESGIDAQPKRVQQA
Briefly: Assay for Asp RNA synthetase-1 from Mycobacterium tuberculosis. The conditions noted are these: 30 µM. It counts as functional. The arrangement: scale not given: in the data most compounds retested in dose-response had high values.
Take `Cc1cnn(CC(C)NCc2ccc(-n3cccn3)cc2)c1` (stereo not given): the Percent Effect was -3.68%.
In the case of `c1coc(-c2nnc(CN3CCCC(CN4CCCCCC4)C3)o2)c1` (stereo not given), the Percent Effect is 2.88%.
The same measure for `COc1c(CNC2CCCOc3ccccc32)c(C)nn1C` (stereo not given): -2.86%; for `O=C(NCCN1CCC(c2cccs2)CC1)c1ccccc1C(F)(F)F`: -10.3%; for `COCCN1C(=O)[C@]2(CC[C@@H]3CN(C(=O)NCC(C)C)C[C@@H]32)N=C1C`: -3.99%.
Regarding `NCc1cn(-c2ccccc2C(=O)NCc2ccccc2)cn1`, the Percent Effect is -1.51%.
The same measure for `Cc1cccc(Cn2c3c(ccc2=O)CCN(Cc2ccoc2)CC3)n1`: 2.51%; for `Cc1nsc(C(=O)N2CCc3ccccc3C2)n1`: -2.11%.
On to `COCCC(=O)N1CC2(CCN(Cc3ccoc3)C2)C1`, for which the Percent Effect came out at 5.6%.
Turning to `CN(C)C(=O)CSc1nnc(CCNC(=O)OC(C)(C)C)o1`, the Percent Effect was determined as 2.93%.
Consider `COCCCN1CCCN(C(C)C(=O)Nc2ccnn2C(C)C)CC1` (stereo not given), for which the Percent Effect was -3.7%.
On to `CS(=O)(=O)NCc1nnc2n1CCN(Cc1cccs1)C2`, for which the Percent Effect was -4.17%.
Consider `CC(C)(C)c1nnc(CN2CCOC(Cn3cncn3)C2)o1` (stereo not given), for which the Percent Effect came out at 0.0111%.
Regarding `COCCN(C)C[C@@H]1CCC[C@@H]2CN(c3cc(OC)ncn3)C[C@@H]21`, the Percent Effect came out at 1.66%.
Turning to `CCc1n[nH]c(C2CN(C(=O)c3cc4c(s3)CCCC4)CCO2)n1` (stereo not given), the Percent Effect is -1.69%.
`CSCc1cccc(S(=O)(=O)N2CCC(C)CC2)c1`: the Percent Effect is -1.92%.
With `Cc1ccc(-c2cc(CN3CCCC(Cn4cncn4)C3)on2)cc1` (stereo not given), the Percent Effect amounted to 2.71%.
Regarding `Cc1cc(N(C)Cc2cc(C)on2)n2nc(C)c(C)c2n1`, the Percent Effect was 1.81%.
Take `Cc1cccc(C(=O)NC(CN2CCCC2=O)c2ccccc2)n1` (stereo not given): the Percent Effect was -1.37%.
The same measure for `CCc1ccc(CNC(=O)NC(C)CN2CCOCC2)s1` (stereo not given): 1.38%; for `Cc1ccc2c(ccn2CCC(=O)N2CCC(C(N)=O)CC2)c1`: 0.842%; for `CCOc1ccccc1OC1CCN(C(=O)c2nc(=O)[nH][nH]2)CC1`: -1.63%.
As to `Cc1csc(N2CCN(C(=O)CCc3nccs3)CC2)n1`, the Percent Effect turned out to be 2.49%.
The same measure for `CC(C)CN1CCCC2(CCN(C(=O)c3cnccn3)C2)C1` (stereo not given): 1.03%; for `CC(C)c1nnc2n1CCN(C(=O)c1ccnc(N(C)C)c1)C2`: -5.48%; for `CC(C)NC(=O)[C@H]1C[C@@H]2[C@@H](C1)OCCN2Cc1cnn(C)c1`: 2.71%.
`CC(C)n1ccnc1CN1CCCN(C(=O)COC2CCCC2)CC1`: the Percent Effect was -1.67%.
For the compound `Cc1c(NC(=O)NCC(C)N2CCOCC2)cccc1OC(F)F` (stereo not given), the Percent Effect is -1.79%.
In the case of `COCc1ncn2c1CN(C(=O)C1CC=CC1)CC2` it was 1.48%; in that of `Cc1n[nH]c(=O)c2c(NC(=O)CN3CCCC(C(F)(F)F)C3)oc(C)c12` (stereo not given), -2.66%.
As to `CS(=O)(=O)N1CC[C@H]2[C@H](C[C@@H](Cn3cncn3)N2CC2CC2)C1`, the Percent Effect came to 10.1%.
Take `CN(Cc1ccccc1O)C(=O)NC1CCCN(c2ncccn2)C1` (stereo not given): the Percent Effect was -4.06%.
With `Cc1nn(C)cc1CN1CCC(C2Nc3ccccc3S(=O)(=O)N2)CC1` (stereo not given), the Percent Effect was -0.223%.
`Cc1cnn(CC2CCCN2C(=O)c2cnc3n[nH]c(C)c3c2)c1` (stereo not given): the Percent Effect was -3.6%.
For `Cc1noc(C)c1-c1cnc(CC2CCN(C(=O)c3cc[nH]n3)C2)cn1` (stereo not given), the Percent Effect is 4.09%.
In the case of `CCc1nc(CN2CCCN(Cc3cnn(C)c3)CC2)no1` it was -10.6%.
`N#Cc1ccnc(N2CCN(Cc3cccc(F)c3)CC2)c1`: the Percent Effect was -3.46%.
In the case of `Cc1nn(C)c(N2CCOCC2)c1CNC(C)c1cccnc1` (stereo not given) it was -8.69%; in that of `Cc1nc(-c2ccc(Cl)s2)sc1C(=O)NCCS(N)(=O)=O`, -0.408%; in that of `Cc1noc2nc(C3CCN(Cc4cccnc4)CC3)cc(C(F)F)c12`, 1.32%.
